# Source: PubChem BioAssay
# mcGAS RapidFire: inhibitors of mouse cGAS; Q8C6L5; recombinant mouse cGAS, cGAMP by RapidFire MS; inhibition, % at 12.5 µM; 130,000 compounds, 0.18% hits;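 active = inhibition of cGAS enzyme activity at or above 60%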;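 note: enzyme stimulated by 45 bp dsDNA with ATP and GTP substrates; cGAMP share of summed cGAMP plus half ATP and half GTP signals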
# Target sequence (Q8C6L5 whole entry, looked up): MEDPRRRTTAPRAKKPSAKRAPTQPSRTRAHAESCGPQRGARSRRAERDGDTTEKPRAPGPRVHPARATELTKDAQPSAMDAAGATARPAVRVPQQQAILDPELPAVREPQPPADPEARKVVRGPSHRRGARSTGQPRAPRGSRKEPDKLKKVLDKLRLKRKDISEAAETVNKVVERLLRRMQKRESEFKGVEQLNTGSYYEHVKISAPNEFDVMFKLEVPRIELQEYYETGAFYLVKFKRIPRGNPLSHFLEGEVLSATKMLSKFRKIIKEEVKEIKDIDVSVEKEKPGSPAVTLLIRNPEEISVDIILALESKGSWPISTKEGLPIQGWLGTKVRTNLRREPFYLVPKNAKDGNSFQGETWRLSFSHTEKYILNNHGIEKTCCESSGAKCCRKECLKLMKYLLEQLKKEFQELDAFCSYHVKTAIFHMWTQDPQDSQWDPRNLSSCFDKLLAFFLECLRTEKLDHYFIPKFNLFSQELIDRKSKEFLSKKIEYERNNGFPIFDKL
# Numbers without * were called inactive; ! = not confirmed by another sample. The full list was thinned out, with hits kept by preference.
SMILES,mcGAS RapidFire
CNC(=O)CN1CCC(CN(C)C(C)c2cccc(C)c2)CC1 (stereo not given),-7
CCCCC(=O)N1CCc2c(sc3ncnc(N)c23)C1,4
O=C(c1c(O)c2ccccc2oc1=O)C1CCC1,-2
O=C(Nc1ccc2scnc2c1)C1CC(=O)N(CC2CC2)C1 (stereo not given),-13
CCCCC(CC)C(=O)Nc1cc(C)on1 (stereo not given),-11
O=C(Nc1n[nH]c(=S)s1)c1ccco1,27
CCOc1ccc2nc(NC(=O)CC)sc2c1,-5
NC(=O)Cc1ccc(OCC(=O)NCCC2CCCC2)cc1,-1
Cc1cc(O)c(C=O)c(O)c1C(=O)O,82*
O=S(=O)(O)CC(S)CS (stereo not given),87*
Cc1[nH]n(-c2nc3ccccc3[nH]2)c(=O)c1C1OC(=O)c2ccccc21 (stereo not given),99*
NC(=O)c1c(NC(=O)CSCC(=O)O)sc2c1CCCC2,-3
CC1CN(S(=O)(=O)NCCc2ccc(F)cc2F)C(C)CO1 (stereo not given),0
COc1ccnc(NCC2(c3ccccc3)CCC2)n1,-7
Cc1cc2ncn(CC(=O)N3C(C)CCCC3C)c2cc1C (stereo not given),4
Oc1c(Br)cc(C=NNc2ccccn2)cc1Br,74*
O=C(c1ccc(N2CC(O)C2)nc1)N1CCCN(c2ncccn2)CC1,80*
CCCS(=O)(=O)N1C[C@H]2OC(=O)N(CCc3cccc(Cl)c3)[C@H]2C1,-6
Cc1ccc(Cn2nnc3c(=O)n(C/C=C/c4ccccc4)cnc32)cc1,3
NC(=O)NO,1
Cc1ccc(Cl)c2sc(N(CCN3CCOCC3)C(=O)c3ccno3)nc12,-1
O=C1c2c(O)ccc(O)c2C(=O)c2c(NCCNCCO)ccc(NCCNCCO)c21,83*!
N#CC(NC(=O)c1[nH]ncc1Br)c1cccc(Cl)c1 (stereo not given),-17
Cc1ccc(N2Cc3ccccc3C2=O)cc1,-5
COc1ccc2nc3cc(Cl)ccc3c(Nc3cc(CN4CCCC4)c(O)c(CN4CCCC4)c3)c2n1,33
SMILES,mcGAS RapidFire
CC(=O)[C@]1(O)Cc2c(O)c3c(c(O)c2[C@@H](O[C@H]2C[C@H](N)[C@H](O)[C@H](C)O2)C1)C(=O)c1ccccc1C3=O,90*
COc1ccc(Cl)cc1Sc1ccccc1[N+](=O)[O-],-5
COc1ccc(C2=C(C)N([O-])C(C)(C)[N+]2=O)cc1,-7
O=C1CNc2c(c(=O)oc3ccccc23)N1,96*
Nc1c(Cl)cnn1C1CCN(Cc2ccccc2)C1 (stereo not given),-16
COc1ccccc1C(C)N(C)Cc1nc(-c2ccc(C(F)(F)F)cc2)no1 (stereo not given),-2
Cc1c(Cl)cn2c(=O)cc(CN3CCN(C(=O)c4ccco4)CC3)nc2c1Cl,-3
CC(C)(C)OC(=O)Nc1ccsc1Br,66*!
COc1ccccc1-c1nc(C)c(-c2ccc(SCC(=O)Nc3nc(C)cs3)nn2)s1,-18
S=c1[nH]nc2c3ccccc3ncn12,87*
NC(=O)NC(=O)CCN(Cc1ccco1)c1ccccc1,-42
CC(NC(=O)COC(=O)c1cncc(Br)c1)c1ccc2c(c1)OCO2 (stereo not given),-7
Cc1ccc2c(c1)c(CNC(=O)CCc1c(C)nn(C)c1C)nn2C,-23
O=C(NC1CCN(Cc2ccccc2)CC1)c1ccc(Br)o1,-4
COc1cccc2cc(CNC(C)c3ccc(F)c(F)c3)oc12 (stereo not given),67*
CC(C)=CC(=O)N1CCC(c2cc(C(C)C)n[nH]2)CC1,-11
Cc1noc(C)c1S(=O)(=O)N1CCN(Cc2ccc(Br)cc2)CC1,-8
CN1CCN(C)C(CNC(=O)C2CC2c2ccc(Cl)c(Cl)c2)C1 (stereo not given),-4
O=C(OC1CCCCC1O)c1ccc(Br)o1 (stereo not given),-7
O=C(OC[C@H]1O[C@H](OC(=O)c2cc(O)c(O)c(OC(=O)c3cc(O)c(O)c(O)c3)c2)[C@H](OC(=O)c2cc(O)c(O)c(OC(=O)c3cc(O)c(O)c(O)c3)c2)[C@@H](OC(=O)c2cc(O)c(O)c(OC(=O)c3cc(O)c(O)c(O)c3)c2)[C@@H]1OC(=O)c1cc(O)c(O)c(OC(=O)c2cc(O)c(O)c(O)c2)c1)c1cc(O)c(O)c(OC(=O)c2cc(O)c(O)c(O)c2)c1,96*
CCCCc1cc(=O)[nH]c(-c2ccc(CN3CCN(C(=O)N(C)C)CC3)cc2)n1,10
CCc1nnc(NC(=O)CCc2ncc(-c3ccccc3F)o2)s1,-6
O=C(NC1CCN(c2ncccn2)CC1)c1cc2c(cc1O)CCCC2,-5
CCOc1ccc(C(=O)N2CCN(c3ncccn3)CC2)cc1,-1
CN(Cc1ccccn1)S(=O)(=O)c1sc2c(c1C(=O)O)CCNC2,-25
Clc1ccc2c(Oc3ccc(Br)cc3)ccnc2c1,-20
Cc1ccc2c(c1)c(CNC(=O)C1CNCC(=O)N1)nn2C (stereo not given),64*
O=C1CSC(=NNC(=S)NCc2ccco2)N1,83*
Nc1nnc(SCC(=O)c2ccc([N+](=O)[O-])cc2)s1,-3
